Compound activity from PubChem BioAssay.
IL1B secr inh: qHTS for Inhibitors of Inflammasome Signaling: IL-1-beta AlphaLISA Primary Screen; THP-1 LPS/ATP IL-1B secretion, AlphaLISA, 16 h; active compounds read low; activity change, % at 57.5 µM; 4.7% of 360,000 active; AID 743279, 2014; in the data active = activity change below about -50%; inconclusive = mostly about -30% to -49%; also: % is scaled to controls: 0 for no effect and ±100 for the full control effect
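THP-1 cells pretreated 1 hr with compounds (up to 57.5 uM final), then stimulated with LPS (250 ng/mL final) plus ATP (1.25 mM final); secreted IL-1B measured by AlphaLISA after 16 hr, decreased signal indicating inhibition.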
HepG2 tox: qHTS for Inhibitors of TGF-b: Cytotox Counterscreen | 0.76% of 410,000 active | HepG2 CAGA-GFP viability, ATP luminescence, 18 h | Potency, µM (series often up to 46.1 µM), for the others: top-dose activity change, negative = cytotoxicity, most hits filed as cytotoxic; also: potency is read from the fitted curve at half-maximal effect
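HepG2 CAGA-GFP cells (1000/well, DMEM with 1% FBS) received compound, then TGF-beta at 500 pg/mL final, and were incubated 18 hours at 37 degrees C. Viability was read by CellTiter-Glo luminescence. Media-only wells were set as complete cell-killing and DMSO as no toxicity.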
TDP1 cell noCPT: qHTS for Inhibitors of human tyrosyl-DNA phosphodiesterase 1 (TDP1): qHTS in cells in absence of CPT | DT40 Tdp1-/- hTDP1 cells, no CPT, ATP luminescence, 48 h | 15% of 420,000 active | Potency, µM (doses to about 46.2 µM), for inactives: top-dose activity change, negative = growth inhibition, actives largely listed as inhibitors; also: potency is read from the fitted curve at half-maximal effect; % is scaled to controls: 0 for no effect and ±100 for the full control effect; nearly all actives have a fitted effect of over 55% in size
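DT40 Tdp1-/-;hTDP1 cells, no CPT (DMSO vehicle only), 400 cells/well; compounds pin-transferred; ≥48 hr, 37 °C; CellTiter-Glo 30 min RT dark, luminescence read.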
TGFb SMAD3 inh: qHTS for Inhibitors of TGF-b | Potency, µM (titrated, usually from 46.1 µM), for inactives: at the highest dose activity, negative = inhibition, usual class: inhibitors | HepG2 CAGA-GFP TGF-b/SMAD3 reporter, GFP fluorescence, 18 h; TGF-beta stimulated, 500 pg/mL final | 1.2% of 410,000 active; also: potency is read from the fitted curve at half-maximal effect; % is scaled to controls: 0 for no effect and ±100 for the full control effect; nearly all actives have a fitted effect of over 65% in size
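First, reporter cells (HEPG2 CAGA-GFP) rested 2 h at 37 degrees C. Next, compounds were pinned in and TGF-beta added to 500 pg/mL final. After 18 h, GFP was imaged per cell and summed per well.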
TDP1 cell CPT: qHTS for Inhibitors of human tyrosyl-DNA phosphodiesterase 1 (TDP1): qHTS in cells in presence of CPT; chicken DT40 Tdp1-/-;hTDP1 cells + 20 nM CPT, ATP luminescence, 48 h; AID 686979, 2013; 12% of 420,000 active; Potency, µM (highest dose often 46.2 µM), for the others: top-dose activity change, negative = growth inhibition, actives largely listed as inhibitors; also: potency is read from the fitted curve at half-maximal effect; % is scaled to controls: 0 for no effect and ±100 for the full control effect; nearly all actives have a fitted effect of over 55% in size
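Chicken DT40 Tdp1-/- cells stably complemented with human TDP1 were seeded at 400 cells/well in medium containing 20 nM camptothecin, exposed to pin-transferred compounds, and grown at 37 °C for at least 48 hr. Viability was read as ATP luminescence.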
ASM inhibitor: Inhibitors of Secretory Acid Sphingomyelinase (S-ASM): qHTS. placental ASM, HMU-PC fluorogenic substrate, 60 min. Potency, µM (highest dose often 57.5 µM), for inactives: at the top dose activity change, negative = inhibition, hits mostly inhibitors. 0.006% of 340,000 active; also: potency is read from the fitted curve at half-maximal effect
Target sequence (P17405 47-631 limits assumed): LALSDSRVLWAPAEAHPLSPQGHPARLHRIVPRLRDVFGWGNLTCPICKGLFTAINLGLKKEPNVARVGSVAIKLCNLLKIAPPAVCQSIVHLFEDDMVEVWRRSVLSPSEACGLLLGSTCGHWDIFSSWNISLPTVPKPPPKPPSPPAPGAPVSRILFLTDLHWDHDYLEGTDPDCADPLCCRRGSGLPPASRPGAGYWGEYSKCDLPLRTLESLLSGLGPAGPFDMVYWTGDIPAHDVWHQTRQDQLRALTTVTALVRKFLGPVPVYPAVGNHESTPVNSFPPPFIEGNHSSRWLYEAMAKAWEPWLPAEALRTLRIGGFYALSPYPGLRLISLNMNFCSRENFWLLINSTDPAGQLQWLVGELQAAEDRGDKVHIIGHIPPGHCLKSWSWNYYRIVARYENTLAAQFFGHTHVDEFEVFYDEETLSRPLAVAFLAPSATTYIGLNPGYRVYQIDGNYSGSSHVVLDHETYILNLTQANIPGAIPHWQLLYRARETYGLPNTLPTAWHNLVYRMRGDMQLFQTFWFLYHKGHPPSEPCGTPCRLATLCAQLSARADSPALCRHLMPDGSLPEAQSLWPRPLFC
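Human placenta-derived ASM enzyme was preincubated with compound for 10 minutes at room temperature, then given fluorogenic substrate HMU-PC0 (9 uM final) for 60 minutes at 37 °C; a pH 10 stop preceded fluorescence reading at Ex 386/Em 447 nm.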
* hit, by the source's call; i = inactive; ? = inconclusive; . = not tested or not shown; [ ] = remark or other dose. Rows were chosen to be rich in hits. Some 19% of all compounds tested hit in one or more screens of this group. Unless noted, calls follow the shape of the dose curve; as a rule, active = well fitted curve in the direction sought with a large enough effect; inconclusive = small, poorly fitted or top-dose-only effect, or another doubt; inactive = no such curve, though single readings can be large; an effect the other way counts as inactive or inconclusive.

SMILES | IL1B secr inh | HepG2 tox | TDP1 cell noCPT | TGFb SMAD3 inh | TDP1 cell CPT | ASM inhibitor
COc1ccc(CCNC(=O)Cn2cnc3scc(-c4ccccc4)c3c2=O)cc1OC | 1.4 | 13.3% | ? | -4.0% | -27.1% | -0.5%
COc1cc(S(=O)(=O)NCCc2c(C)[nH]c3ccccc23)c(C)cc1C | . | -32.2% | 18.4µM* | ? | 18.4µM* | .
CCn1c(SCc2ccc(F)cc2Cl)nc(=O)c2c(C(=O)OC)cc(C3CC3)nc21 | . | -79.5% | 18.4µM* | ? | 16.4µM* | .
CC(C)[C@@H](NC(=O)C1CCN(C(=O)[C@@H]2CCCN2C(=O)OC(C)(C)C)CC1)C(=O)NCc1ccc(F)cc1 | 3.4 | -0.4% | -18.6% | 30.3% | -9.1% | 1.9%
COC(=O)C1CCN(Cc2ccc3c(c2)CN(C(=O)c2sc(C)nc2C)CCO3)CC1 | . | . | -15.4% | . | -8.5%[9.04 µM] | .
CC(=O)c1cccc(NC(=O)c2ccc([N+](=O)[O-])o2)c1 | -87.1* | -90.3% | 14.6µM* | ? | 8.2µM* | 2.4%
CCCCCN1C(C(=O)c2ccccc2)=C(NC(=O)c2ccccc2Cl)c2ccccc2S1(=O)=O | . | 2.8% | 8.2µM* | ? | ? | .
CCc1ccc(NC(=O)c2cnn(-c3ccccc3)c2C)cc1 | ? | -31.4% | ? | 5.4% | -3.5% | 1.6%
NNC(=S)Nc1ccc(C(F)(F)F)cc1Cl | 20.9 | -10.2% | -10.8% | ? | ? | 2.1%
CCCCC(=O)Nc1nc(C)c(-c2csc(Nc3ccccc3OC)n2)s1 | -19.3 | -0.6% | ? | -3.7% | 23.1µM* | -1.1%
COc1ccc(NC(=O)c2nc(SC)ncc2Cl)cc1 | 2.4 | -17.6% | 1.5% | 4.1% | -14.1% | -2.8%
CC(=O)c1ccc(S(=O)(=O)NCC(=O)NC(c2nc3ccccc3[nH]2)C(C)C)cc1 (stereo not drawn) | 0.5 | -13.0% | ? | 4.5% | ? | 14.3%
CCN(CC(=O)Nc1ccc(NC(C)=O)cc1)CC(=O)Nc1cc(C)on1 | 15.2 | 1.9% | -9.3% | -0.9% | -5.2% | 4.5%
CC(=O)N1CC(C)Sc2ccc(S(=O)(=O)NCc3ccc(F)cc3)cc21 (stereo not drawn) | 40.6 | -2.2% | ? | 9.7% | ? | -0.2%
Nc1nonc1-c1nc2ccccc2n1CC(=O)Nc1cccc(C(F)(F)F)c1 | . | -41.1% | 13µM* | 9.2% | ? | .
CCCOC(=O)c1cccc(Nc2nc(C(=O)OCC)nc3ccccc23)c1 | . | -30.8% | 13µM* | ? | 16.4µM* | .
COc1ccccc1NS(=O)(=O)c1ccc(OC)c([N+](=O)[O-])c1 | 0.0 | 10.4% | -12.8% | 1.2% | 0.6% | 2.0%
CCn1c(SCc2ccccc2F)nc(=O)c2c(C(=O)OC)cc(C3CC3)nc21 | . | -44.5% | ? | -28.5% | 16.4µM* | .
O=C(NCC(=O)N1CCCC1)c1ccccc1F | -8.3 | 7.2% | 11.3% | -2.7% | 7.2% | 3.3%
O=C(CCCCn1c(=O)[nH]c2ccsc2c1=O)N1CCN(c2cccc(C(F)(F)F)c2)CC1 | . | -49.5% | 9.2µM* | 10µM* | 11.6µM* | .
CCSC1(SCC)N=C(N)C2(C#N)C(c3ccc(OC)c(OC)c3OC)C12C#N (stereo not drawn) | -115.2* | -106.6% | 8.2µM* | ? | 6.51µM* | 1.2%
COc1ccc(NC2c3ccccc3C(=O)N2c2ccccn2)cc1 (stereo not drawn) | 0.0 | 2.7% | 7.4% | 4.4% | 6.3% | 1.9%
COc1ccccc1CNc1nc(NCCOc2ccccc2)c2sccc2n1 | -92.5* | -96.1% | 5.8µM* | ? | 5.8µM* | .
COc1cccc(C(C)(O)c2nc(-c3ccc(N(C)C)cc3)cs2)c1 (stereo not drawn) | -18.9 | -13.2% | 20.6µM* | ? | 18.4µM* | .
O=C(NCC(c1ccccc1Cl)N1CCCC1)c1ccc(N2CCCC2=O)cc1 (stereo not drawn) | -11.9 | -2.3% | -10.3% | -2.3% | -24.1% | -3.2%
SMILES | IL1B secr inh | HepG2 tox | TDP1 cell noCPT | TGFb SMAD3 inh | TDP1 cell CPT | ASM inhibitor
O=C(O)CCNC(=O)c1ccc(N=Nc2ccc(O)c(C(=O)O)c2)cc1 | . | . | 2.5% | . | -23.6% | .
CC1CN(S(=O)(=O)c2ccc(C(=O)Nc3ccccc3F)cc2)CC(C)O1 (stereo not drawn) | -10.7 | 2.0% | 4.4% | 0.5% | -15.0% | 1.2%
Cc1ccc(OCCSc2nc3ccccc3n2CCC(=O)O)c(C(C)C)c1 | 12.5 | -28.2% | ? | 1.3% | 0.9% | .
CCN(Cc1ccccc1)C(=O)CN1C(=O)COc2ccc(S(=O)(=O)NC3CCCC3)cc21 | -1.5 | -1.0% | ? | 2.1% | 16.4µM* | -0.9%
COc1ccc(/C=N/Nc2ccc(C(=O)O)cc2)c(OC)c1OC | 45.9 | -4.6% | 14.1% | 0.0% | -6.9% | 14.8%
CCN1C(=O)c2ccccc2Sc2ccc(C(=O)NC(C)C)cc21 | -0.2 | 6.0% | -0.3% | 10.4% | 1.4% | 0.6%
O=C(CNS(=O)(=O)c1ccc(Br)cc1)N1CCN(c2ccc(F)cc2)CC1 | -12.2 | -5.2% | 18.4µM* | -21.2% | ? | -6.7%
CCCOC(=O)c1ccc(NC(=O)c2cccc(S(=O)(=O)N3CCN(C(C)=O)CC3)c2)cc1 | -1.9 | -2.2% | 16.4µM* | -1.8% | ? | -13.2%
CCOC(=O)c1cccc(NC(=O)CC2C(=O)N(c3ccc(C)cc3)C(=O)N2Cc2cccc(OC)c2)c1 (stereo not drawn) | . | -34.0% | ? | ? | 18.4µM* | .
COc1ccccc1CNc1nc(NCc2ccc3occc3c2)c2sccc2n1 | -99.8* | 11.2µM* | 20.6µM* | ? | 20.6µM* | .
CN(C)C(=O)CN1CCN(C(=O)CCl)CC1 | -4.2 | -18.5% | 16.4µM* | -14.0% | ? | -0.4%
NC(=O)C1CCN(CC(=O)Nc2ccc(S(=O)(=O)N3CCOCC3)cc2)CC1 | -1.6 | -23.3% | -24.6% | 10.9% | 0.4% | -2.9%
COc1ccc(N2CCN(Cc3nc4c(c(=O)[nH]c(=O)n4C)n3Cc3ccccc3F)CC2)cc1 | . | -9.9% | -5.4% | -6.1% | -19.5% | .
